# Compound activity as filed in PubChem.
# Shown is part of a subset that was picked to be rich in hits.
# BL2 CD40 inh – CD40 pathway inhibition in BL2 cells. BL2 NF-kB luciferase reporter, CD40L-induced, 4 h. inhibition, % at 10 µM. hit rate 0.94% among 83,000;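 active = mean inhibition of at least 50% with a set share of replicates also reaching that level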;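 also: 0% = neutral control wells and 100% = IKK inhibitor VII at 50 µM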
# An asterisk follows results filed as active; i = inactive; [ ] = remark or other dose.
SMILES,BL2 CD40 inh
C[C@H](CO)N1C[C@H](C)[C@H](CN(C)Cc2ccccc2)OCc2ccccc2-c2ccccc2C1=O,11.4
COc1cccc(C#Cc2ccc([C@H]3[C@@H](CO)N(C(=O)C4CCCC4)[C@H]3C#N)cc2)c1,-1.7
C[C@H](CO)N1C[C@H](C)[C@@H](CN(C)Cc2ccc3c(c2)OCCN3C)OCc2ccccc2-c2c(n(C)c3ccccc23)C1=O,0.8
CCS(=O)(=O)Nc1ccc2c(c1)C(=O)N(C)C[C@H](OC)[C@@H](C)CN(C(=O)c1ccc3c(c1)OCO3)[C@@H](C)CO2,-17.5[25 µM]
CC(C)(C)NC(=O)/C=C/c1cccs1,-12.3
O=S(=O)(CCS(=O)(=O)c1ccccc1)c1ccccc1,1.7
COc1ccccc1CNC(=O)CN1C(=O)N(C)C2(CCCCC2)C1=O,-1.3
COC(=O)CNC(=O)c1cccc(Cl)c1,12.7
CCCN(C)C[C@H]1OCCCC[C@@H](C)Oc2ccc(NC(=O)CCCN(C)C)cc2C(=O)N([C@H](C)CO)C[C@H]1C,4.8[25 µM]
CCN(CC)CCNc1ccnc2cc(Cl)ccc12,-7.0
C[C@@H]1CN([C@@H](C)CO)C(=O)c2ccccc2-c2ccccc2CO[C@@H]1CN(C)Cc1ccc(Oc2ccccc2)cc1,61.6*[25 µM]
C[C@H](CO)N1C[C@H](C)[C@H](CN(C)S(=O)(=O)c2ccc(Oc3ccccc3)nc2)OCc2cn(nn2)CCCC1=O,11.6[25 µM]
COc1ccccc1S(=O)(=O)N(C)C[C@H]1OCc2ccccc2-c2ccccc2C(=O)N([C@@H](C)CO)C[C@H]1C,7.4[25 µM]
C[C@H](CO)N1C[C@H](C)[C@@H](CN(C)Cc2cccc(C(F)(F)F)c2)OCc2ccccc2-c2c(n(C)c3ccccc23)C1=O,72.5*[25 µM]
C[C@@H]1CN(C)C(=O)c2cccc(N(C)C)c2O[C@H]1CN(C)C,0.3
CC(C)(C)c1cc(/C=C(\C#N)C(N)=S)cc(C(C)(C)C)c1O,56.4*[25 µM]
Cc1ccc(N2C(=O)c3cccc4c([N+](=O)[O-])ccc(c34)C2=O)c2cccnc12,2.0
COc1cccc(S(=O)(=O)N[C@H]2CC[C@H](CC(=O)NC3Cc4ccccc4C3)O[C@H]2CO)c1,-12.1[25 µM]
c1ccc2sc(N3CCOCC3)nc2c1,-29.4
C[C@H]1CN([C@@H](C)CO)C(=O)CCCn2cc(nn2)CO[C@H]1CN(C)S(=O)(=O)c1cccc(C#N)c1,2.2[25 µM]
COc1ccc(NC(=O)CCc2c(C)nc3nc(C)nn3c2C)cc1,1.6
O=C(C1CCCC1)N1CC(=O)N2[C@H](CO)[C@@H](c3ccc(C#CCc4ccccc4)cc3)[C@H]2C1,42.6
O=[N+]([O-])c1ccc(O)c(Nc2ncnc3ccccc23)c1,-0.3
C[C@@H]1CCCCO[C@H](CN(C)CC2CCCCC2)[C@H](C)CN([C@@H](C)CO)C(=O)c2cc(NC(=O)Nc3ccc(C(F)(F)F)cc3)ccc2O1,55.0*[25 µM]
O=C(C1CCC1)N1C[C@H]2[C@@H](c3ccccc31)[C@@H](CO)N2C(=O)Cc1ccccn1,-18.4
SMILES,BL2 CD40 inh
O=C(Nc1ccc(F)cc1)N1CCCCN2[C@H](CO)[C@@H](c3ccc(C#CC4CC4)cc3)[C@H]2C1,1.8[25 µM]
COCC(=O)N1[C@@H](CO)[C@H](c2ccccc2)[C@@H]1CN(C)C(=O)c1ccncc1,6.0
COc1ccc(C(=O)NCCN(C)C)c2nc3ccccc3cc12,i
C[C@@H]1CN([C@H](C)CO)C(=O)c2cc(NC(=O)CCC(F)(F)F)ccc2O[C@H]1CN(C)Cc1ccc(Oc2ccccc2)cc1,-4.1
N#C[C@H]1[C@H](c2ccc(C#Cc3cccc(F)c3)cc2)[C@@H](CO)N1C(=O)C1CCCC1,41.9
CCn1c(CNC(=O)C(C)(C)C)nc2ccccc21,4.1
CN1c2ccc(-c3ccccc3)cc2[C@H]2[C@H](CCN2C(=O)c2ccccn2)[C@@H]1CO,-4.8
CC1(C(=O)O)CCN1C(=O)c1cccc(C(F)(F)F)c1 (stereo not given),6.1
Cc1cc(C)nc(Sc2ncnc(N)c2[N+](=O)[O-])n1,81.6*
COc1ccc(S(=O)(=O)N(C)C[C@H]2Oc3ccc(NC(=O)Nc4ccc(C(F)(F)F)cc4)cc3C(=O)N([C@H](C)CO)C[C@@H]2C)cc1,37.9[25 µM]
CC(C)NC(=O)N1Cc2cc(C(=O)NC3CCC3)nc(-c3cccc(-c4cccnc4)c3)c2[C@@H]1CCO,1.8
CNS(=O)(=O)c1ccc(C)cc1,5.8
COc1ccc(S(=O)(=O)N(C)C[C@@H]2Oc3ccc(NC(=O)Nc4ccc(C(F)(F)F)cc4)cc3C(=O)N([C@H](C)CO)C[C@@H]2C)cc1,37.6[25 µM]
COc1ccc(OC(=O)N(C)C[C@H]2OCc3ccccc3-c3ccccc3C(=O)N([C@@H](C)CO)C[C@@H]2C)cc1,-3.2
O=C(NCC[C@H]1CC[C@H](NC(=O)C2CCCC2)[C@@H](CO)O1)c1cnccn1,-15.2
COc1ccccc1C(=O)OCC(=O)Nc1ccc(Cl)cn1,48.9*
CC(C)NC(=O)N1CC[C@@H]2[C@H]1c1cc(C#Cc3ccccc3)ccc1N(C)[C@@H]2CO,-0.4[25 µM]
CN(C)C(=O)[C@H]1[C@H](CO)[C@H]2Cn3c(ccc(C4=CCCC4)c3=O)[C@H]2N1Cc1ccc2c(c1)OCO2,1.0[25 µM]
Cc1ccc(S(=O)c2ccc([N+](=O)[O-])c3nonc23)cc1 (stereo not given),87.5*
Cn1nc(C(=O)NNC(=O)c2ccc(Cl)cc2)ccc1=O,0.4
COc1ccc(-c2c[n+](CC(=O)OC3CC(C)CCC3C(C)C)c3n2CCC3)cc1 (stereo not given),78.5*
COCCOC(=O)C1=C(C)NC(C)=C(C(=O)OC(C)C)C1c1cccc([N+](=O)[O-])c1 (stereo not given),-25.9
O=C(C[C@H]1C[C@H]2c3cc(NC(=O)Nc4ccccc4)ccc3O[C@H]2[C@H](CO)O1)NCc1ccccc1,-7.7[25 µM]
OC(COc1ccc2ccccc2c1)CN1CCCC1 (stereo not given),-35.6
C[C@@H]1CN([C@@H](C)CO)C(=O)c2cc(C#C[C@@H](C)O)cnc2O[C@H]1CN(C)Cc1cccc(C(=O)O)c1,-26.0[25 µM]
SMILES,BL2 CD40 inh
C[C@@H]1CN([C@@H](C)CO)C(=O)c2c(c3ccccc3n2C)-c2ccccc2CO[C@H]1CN(C)C(=O)Nc1ccccc1C(F)(F)F,64.2*[25 µM]
O=C1/C(=C\c2ccc(Cl)c(Cl)c2)CN(C(=O)CCN2CCOCC2)C/C1=C/c1ccc(Cl)c(Cl)c1,74.2*
O=S(=O)(CC(CN1CCCC1)N1CCCC1)c1ccc2ccccc2c1 (stereo not given),51.7*
CC(C)NC(=O)N1[C@H](C#N)[C@@H](c2ccc(C#CC3CCCCC3)cc2)[C@H]1CO,2.2
COc1ccc(-c2nc(NC(=O)c3nc4nccc(C)n4n3)sc2C)cc1,2.6
CCCC(=O)N1CC2(C1)CN(C(=O)Nc1cccc(F)c1)[C@H](CO)c1c2c2ccc(OC)cc2n1C,4.4[25 µM]
C[C@@H]1CN([C@H](C)CO)C(=O)c2c(c3ccccc3n2C)-c2ccccc2CO[C@@H]1CN(C)C(=O)c1ccccc1,9.2
Cc1ccc(NC(=O)Nc2ccc3c(c2)C(=O)N(C)[C@H]2CC[C@H](CC(=O)NCC(F)(F)F)O[C@H]2CO3)cc1,-5.4[25 µM]
C[C@H]1CN([C@@H](C)CO)C(=O)c2ccccc2-c2ccccc2CO[C@H]1CN(C)Cc1ccc(O)cc1,-4.2
